Compounds with a hit are over-represented: about 2.3% of the library has one in this group of screens.
ABHD5 PLIN5 PPI = ABHD5-PLIN5 interaction inhibitors, primary screen, cell lysate, split luciferase complementation, luminescence | inhibition, % at 4 µM | Perilipin-5 (Homo sapiens) + 1-acylglycerol-3-phosphate O-acyltransferase ABHD5 (Homo … | hit rate 0.78% among 360,000 | Split G. princeps luciferase complementation, 4 h | AID 602281, 2012;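 active means inhibition above the mean inhibition across every tested compound plus 3 SD, cut at about 22% in these data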
Target sequence (Q00G26 whole entry, looked up): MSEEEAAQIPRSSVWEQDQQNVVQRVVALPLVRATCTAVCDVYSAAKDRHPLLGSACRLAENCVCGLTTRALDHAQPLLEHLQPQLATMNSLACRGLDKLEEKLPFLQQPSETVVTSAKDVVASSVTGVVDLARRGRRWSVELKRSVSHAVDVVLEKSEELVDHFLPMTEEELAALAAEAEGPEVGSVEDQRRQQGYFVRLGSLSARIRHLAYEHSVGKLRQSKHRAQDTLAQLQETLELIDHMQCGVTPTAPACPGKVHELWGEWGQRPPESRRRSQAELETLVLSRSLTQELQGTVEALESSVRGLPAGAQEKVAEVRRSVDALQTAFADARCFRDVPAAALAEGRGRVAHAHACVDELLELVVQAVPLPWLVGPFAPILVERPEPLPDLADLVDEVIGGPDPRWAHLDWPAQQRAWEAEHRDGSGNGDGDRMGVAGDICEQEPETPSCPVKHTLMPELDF
Target sequence (Q8WTS1 whole entry, looked up): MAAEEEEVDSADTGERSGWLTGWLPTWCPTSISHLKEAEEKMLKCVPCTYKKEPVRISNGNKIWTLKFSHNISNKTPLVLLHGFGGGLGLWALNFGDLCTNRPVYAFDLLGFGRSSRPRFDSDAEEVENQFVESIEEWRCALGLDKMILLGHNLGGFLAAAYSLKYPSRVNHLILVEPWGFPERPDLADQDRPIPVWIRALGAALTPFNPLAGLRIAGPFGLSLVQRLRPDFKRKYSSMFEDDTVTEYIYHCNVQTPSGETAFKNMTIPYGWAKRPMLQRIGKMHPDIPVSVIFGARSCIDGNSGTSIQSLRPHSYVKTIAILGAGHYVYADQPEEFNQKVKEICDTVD
NTR1 agonist = agonists of human NTR1, primary screen, imaging, U2OS cells, beta-arrestin-GFP, high content | Neurotensin receptor type 1 (Homo sapiens), P30989 | NTR1-U2OS beta-arrestin-GFP spot imaging, agonist mode | activation, % at 20 µM | hit rate 0.17% among 330,000 | AID 493036, 2011;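 active means activation at or above 40% of the spot to cytoplasm intensity ratio, with at least 20 cells analyzed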
Granule exo inh = LAMP-1 surface exposure blockers, TALL-104 cells – cell-based, flow cytometry, MLPCN library, primary screen | TALL-104 LAMP-1 surface exposure; cells stimulated with thapsigargin and PMA | inhibition, % at 10 µM | hit rate 0.66% among 360,000 | AID 651702, 2012;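 active means inhibition above about 55%, limit read from the data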
Beta2AR agonist = beta2AR agonists driving receptor internalization, primary screen, cell-based, FAP fluorogen, flow cytometry. Am2.2-beta2AR cells. response, % (concentration not given with the values). AID 504454, 2011. Beta-2 adrenergic receptor (Homo sapiens), P07550. hit rate 0.43% among 340,000;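 active means response above a set limit, near 3 SD of response in nonfluorescent compounds, cut at about 42% in these data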
m5-HT2A agonist = mouse Htr2a agonists via beta-arrestin recruitment, primary screen, cell-based, luminescence | AID 624169, 2012 | hit rate 0.66% among 360,000 | activation, % at 7.6 µM | CHO-K1 mHTR2A beta-arrestin complementation; percent of 30 µM serotonin response | 5-hydroxytryptamine receptor 2A (Mus musculus), P35363;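 active means activation above a run cutoff, the mean activation of all tested compounds plus 3 SD, cut at about 14% in these data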
MOR ag counter = OPRM1 agonists via beta-arrestin recruitment, confirmation, counter-screen for mouse HTR2A agonist project, cell-based, luminescence, single concentration. shares compounds with m5-HT2A agonist. U2OS OPRM1 beta-arrestin PathHunter; DMSO 0%, DAMGO 9.3 µM 100%. activation, % at 9.3 µM. hit rate 5.3% among 2,300;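 active means mean activation above the mean of DMSO-only wells plus 3 SD, cut at about 0.5% in these data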
HTR2A ag conf = mouse HTR2A agonists, beta-arrestin recruitment, confirmation, cell-based, luminescence, CHO-K1 PathHunter, triplicate. DMSO 0%, 30 µM serotonin 100%. activation, % at 7.6 µM. hit rate 19% among 2,300. shares compounds with m5-HT2A agonist;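 active means mean activation across triplicates above the hit threshold derived in the original primary screen, cut at about 15% in these data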
A number is an active result.

For Cc1cccc(C)c1OP(N)(=O)Oc1c(C)cccc1C the results were ABHD5 PLIN5 PPI inactive, NTR1 agonist inactive, Granule exo inh inactive, Beta2AR agonist inactive, m5-HT2A agonist 17.8, MOR ag counter inactive and HTR2A ag conf inactive.
`O=P(Oc1ccccc1)(Oc1ccccc1)c1ccccc1` gave ABHD5 PLIN5 PPI inactive, NTR1 agonist inactive, Granule exo inh inactive, Beta2AR agonist inactive and m5-HT2A agonist inactive.
CNCCc1c[nH]c2ccc(O)cc12 was read as ABHD5 PLIN5 PPI inactive, NTR1 agonist inactive, Granule exo inh inactive, Beta2AR agonist inactive, m5-HT2A agonist 59, MOR ag counter inactive and HTR2A ag conf 141.
Screening NCC(O)c1cc(O)c(O)cc1F (stereo not given) returned ABHD5 PLIN5 PPI inactive, NTR1 agonist inactive, Granule exo inh inactive, Beta2AR agonist inactive, m5-HT2A agonist 56, MOR ag counter inactive and HTR2A ag conf 149.
Screening Cc1cc(C)c(C)c(C(O)(C(=O)O)c2ccccc2)c1 (stereo not given) returned ABHD5 PLIN5 PPI inactive, Granule exo inh inactive and m5-HT2A agonist inactive.
CN1CCc2cc(O)cc3c2[C@H]1Cc1ccc(O)c(O)c1-3 was read as ABHD5 PLIN5 PPI inactive, NTR1 agonist inactive, Granule exo inh 60, Beta2AR agonist inactive, m5-HT2A agonist 57, MOR ag counter inactive and HTR2A ag conf 152.
For Cc1ccc(NP(=O)(Nc2ccc(C)cc2)Oc2ccccc2)cc1 the results were ABHD5 PLIN5 PPI inactive, NTR1 agonist inactive, Granule exo inh inactive, Beta2AR agonist inactive and m5-HT2A agonist inactive.
Screening O=C(N/N=C1/CN2CCC1CC2)c1cc2ccccc2cc1O returned ABHD5 PLIN5 PPI inactive, NTR1 agonist inactive, Granule exo inh inactive, Beta2AR agonist inactive and m5-HT2A agonist inactive.
`FC(F)(F)c1ccccc1CCN1CCNCC1` gave ABHD5 PLIN5 PPI inactive, NTR1 agonist inactive, Granule exo inh inactive, Beta2AR agonist inactive and m5-HT2A agonist inactive.
`Fc1cccc(CNCCc2c[nH]c3ccccc23)c1` gave ABHD5 PLIN5 PPI inactive, NTR1 agonist inactive, Granule exo inh inactive, Beta2AR agonist inactive, m5-HT2A agonist 35.1, MOR ag counter inactive and HTR2A ag conf 38.8.
For Cc1nn(Cc2ccccc2)c(C)c1C(=O)O the results were ABHD5 PLIN5 PPI inactive, NTR1 agonist inactive, Granule exo inh inactive, Beta2AR agonist inactive, m5-HT2A agonist 15.4, MOR ag counter 0.6 and HTR2A ag conf inactive.
For COc1ccccc1CNCCc1cccc(Cl)c1 the results were ABHD5 PLIN5 PPI inactive, Granule exo inh inactive, m5-HT2A agonist 43, MOR ag counter inactive and HTR2A ag conf 21.
Screening c1ccc2nc(N3CCNCC3)ccc2c1 returned ABHD5 PLIN5 PPI inactive, NTR1 agonist inactive, Granule exo inh inactive, Beta2AR agonist inactive, m5-HT2A agonist 51, MOR ag counter inactive and HTR2A ag conf 38.
For CCC(C)NC(=O)c1c(N)n(CC2CCCO2)c2nc3ccccc3nc12 (stereo not given) the results were ABHD5 PLIN5 PPI inactive, NTR1 agonist inactive, Granule exo inh inactive, Beta2AR agonist inactive and m5-HT2A agonist inactive.
For Cc1ccc(-c2nc3ccc(C)cn3c2CC(=O)N(C)C)cc1 the results were ABHD5 PLIN5 PPI inactive, NTR1 agonist inactive, Granule exo inh inactive, Beta2AR agonist inactive, m5-HT2A agonist 29, MOR ag counter inactive and HTR2A ag conf inactive.
For CCOC(=O)[C@]12Cc3cc4ccccc4cc3[C@H]1N(Cc1ccccc1)C(=O)c1ccccc12 the results were ABHD5 PLIN5 PPI inactive, Granule exo inh inactive and m5-HT2A agonist inactive.
Screening CC1CC2(C)C(CCC3C2CCC2(C)C(OP(=O)(N4CC4)N4CC4)CCC32)CC1=O (stereo not given) returned ABHD5 PLIN5 PPI inactive, Granule exo inh inactive, Beta2AR agonist inactive and m5-HT2A agonist inactive.
`COc1ccc(OC)c(CN2CCN(C(=O)Cc3ccccc3)CC2)c1` gave ABHD5 PLIN5 PPI inactive, NTR1 agonist inactive, Granule exo inh inactive, Beta2AR agonist inactive and m5-HT2A agonist inactive.
Screening CC12CCC(=O)C=C1CC(O)C1C2CCC2(C)C1CCC2(C)O (stereo not given) returned ABHD5 PLIN5 PPI inactive, Granule exo inh inactive, Beta2AR agonist inactive and m5-HT2A agonist inactive.
CS(=O)(=O)c1ccc(C2=C(CNC(=O)c3nccs3)[C@H]3CC[C@@H](C2)N3Cc2ccco2)cc1 was read as ABHD5 PLIN5 PPI inactive, Granule exo inh inactive and m5-HT2A agonist inactive.
`Cn1cccc1CN1CCN(C(=O)COc2ccccc2)CC1` gave ABHD5 PLIN5 PPI inactive, NTR1 agonist inactive, Granule exo inh inactive, Beta2AR agonist inactive and m5-HT2A agonist inactive.
For Cc1cc(Br)cn2c(CC(=O)N3CCCCC3)c(-c3ccc(F)cc3)nc12 the results were ABHD5 PLIN5 PPI inactive, Granule exo inh inactive and m5-HT2A agonist inactive.
Screening COc1ccc2[nH]cc(CCN(C)C)c2c1 returned ABHD5 PLIN5 PPI inactive, NTR1 agonist inactive, Granule exo inh inactive, Beta2AR agonist inactive, m5-HT2A agonist 49.0, MOR ag counter inactive and HTR2A ag conf 35.8.
For O=[N+]([O-])c1ccc(N2CCCNCC2)c2ncccc12 the results were ABHD5 PLIN5 PPI inactive, NTR1 agonist inactive, Granule exo inh inactive, Beta2AR agonist inactive, m5-HT2A agonist 38, MOR ag counter inactive and HTR2A ag conf 22.
For Cc1ccc(-c2cc(-c3ccc(C)cc3)[n+](-c3ccc(C(=O)[O-])cc3)c(-c3ccc(C)cc3)c2)cc1 the results were ABHD5 PLIN5 PPI inactive, NTR1 agonist inactive, Granule exo inh inactive, Beta2AR agonist inactive and m5-HT2A agonist inactive.
c1ccc2c(CN3CCCCCC3)c[nH]c2c1 was read as ABHD5 PLIN5 PPI inactive, NTR1 agonist inactive, Granule exo inh inactive, Beta2AR agonist inactive and m5-HT2A agonist inactive.
For CCCN(CCC)C(=O)Cc1c(-c2ccc(Cl)cc2)nc2c(Cl)cc(Cl)cn12 the results were ABHD5 PLIN5 PPI inactive, NTR1 agonist inactive, Granule exo inh inactive, Beta2AR agonist inactive, m5-HT2A agonist 15, MOR ag counter inactive and HTR2A ag conf inactive.
For CC(=O)N(C)CC#CCN1CCC(O)CC1 the results were ABHD5 PLIN5 PPI inactive, NTR1 agonist inactive, Granule exo inh inactive, Beta2AR agonist inactive and m5-HT2A agonist inactive.

Screening data from PubChem.
